Inconclusive results are not listed. The source made the active and inactive calls. The call rests on the fitted dose curve; in most records, active means well fitted curve in the direction sought with a large enough effect; inconclusive means small, poorly fitted or top-dose-only effect, or another doubt; inactive means no such curve, though single readings can be large; an effect the other way counts as inactive or inconclusive.
Tests used:
HACAT = assay: qHTS assay to identify novel small-molecules to repurpose for Merkel cell carcinoma treatment (AID 1296009); conditions: MCC and control cell lines, CellTiter-Glo viability, 72 h; at 44.8 µM (top of the series) unless noted; further: nearly all actives have a fitted effect of over 60% in size
In short: (§1)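 CellTiter-Glo luminescence after 72 hr compound exposure at 37 degree celsius gave cell viability. Libraries NPC and MIPE were run as 8- and 11-point dose responses; RLUs normalized to DMSO (negative) and no-cell (cytotoxicity) controls.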

MCC-13 = assay: as above; conditions: MCC and control cell lines, CellTiter-Glo viability, 72 h; series mostly up to 46 µM
In short: as §1

MCC-26 = assay: as above; conditions: MCC and control cell lines, CellTiter-Glo viability, 72 h; series mostly up to 46 µM
In short: as §1

MKL-1 = assay: as above; conditions: MCC and control cell lines, CellTiter-Glo viability, 72 h; series mostly up to 46 µM
In short: as §1

MKL-2 = assay: as above; conditions: MCC and control cell lines, CellTiter-Glo viability, 72 h; series mostly up to 46 µM
In short: as §1

NIH3T3 = assay: as above; conditions: MCC and control cell lines, CellTiter-Glo viability, 72 h; at 44.8 µM (top of the series) unless noted
In short: as §1

UISO = assay: as above; conditions: MCC and control cell lines, CellTiter-Glo viability, 72 h; series mostly up to 46 µM
In short: as §1

WaGa = assay: as above; conditions: MCC and control cell lines, CellTiter-Glo viability, 72 h; series mostly up to 46 µM
In short: as §1

C33A = assay: Primary qHTS to identify gynecologic anti-cancer compounds using libraries of approved drugs and bioactive compounds (AID 1345084); conditions: Gynecologic cancer cell panel viability, ATPlite luminescence, 48 h; series mostly up to 57.5 µM; further: nearly all actives have a fitted effect of over 55% in size
In short: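 Five-point cytotoxicity, 48 h drug exposure at 37 C, 5% CO2, on cells seeded 16 h beforehand. ATP content read by ATPlite luminescence.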

HEK293T = assay: qHTS assay to identify novel small-molecules to repurpose for Merkel cell carcinoma treatment (AID 1296009); conditions: MCC and control cell lines, CellTiter-Glo viability, 72 h; at 44.8 µM (top of the series); further: nearly all actives have a fitted effect of over 60% in size
In short: as §1

Measured: Potency

Clc1cccc(N2CCNCC2)c1
not listed: HEK293T
inactive: all other assays above

O=C(O)c1ccc2[nH]cc(CCCCN3CC=C(c4ccccc4)CC3)c2c1
not listed: HEK293T
inactive: all other assays above

CCCC1CCCCN1 (configuration not stated)
not listed: HEK293T
inactive: all other assays above

CNC(=O)c1ccc(N2C(=S)N(c3ccc(C#N)c(C(F)(F)F)c3)C(=O)C23CCC3)cc1F
not listed: NIH3T3
inactive: all other assays above

CC1NCCOC1c1ccccc1 (configuration not stated)
not listed: NIH3T3
inactive: all other assays above

CCC(C(N)=O)N1CCCC1=O (configuration not stated)
not listed: HEK293T
inactive: all other assays above

Cc1ccc(S(=O)(=O)N[C@@H](CCCCN)C(=O)CCl)cc1
not listed: HEK293T
inactive: all other assays above

C=C1CC[C@@]2(O)[C@H]3Cc4ccc(O)c5c4[C@@]2(CCN3CC2CC2)[C@H]1O5
not listed: HEK293T
inactive: all other assays above

COc1ccccc1N1CCNCC1
not listed: NIH3T3
inactive: all other assays above

CC(C)CC(N(C)C)C1(c2ccc(Cl)cc2)CCC1 (configuration not stated)
not listed: HEK293T
inactive: all other assays above

CN1C(=S)CN=C(c2ccccc2)c2cc(Cl)ccc21
not listed: HEK293T
inactive: all other assays above

Cc1ccc2c(c1)C1CN(C)CCC1N2 (configuration not stated)
inactive: HACAT inactive [at 17.4 µM] | MCC-13 | MCC-26 | MKL-1 | MKL-2 | NIH3T3 inactive [at 17.4 µM] | UISO | WaGa | C33A

O=C(NC(O)C(Cl)(Cl)Cl)NC(O)C(Cl)(Cl)Cl (configuration not stated)
not listed: HEK293T
inactive: all other assays above

COc1ccc(C(=O)c2c(C)n(CCN3CCOCC3)c3ccccc23)cc1
not listed: HEK293T
inactive: all other assays above

Cc1cc(SCc2sc(-c3ccc(C(F)(F)F)c(F)c3)nc2C)ccc1OCC(=O)O
inactive: all assays above

c1ccc2c(c1)Nc1ccccc1S2
not listed: NIH3T3 | HEK293T
inactive: all other assays above

CN1CCN(C(=O)O[C@H]2c3nccnc3C(=O)N2c2ccc(Cl)cn2)CC1
not listed: NIH3T3
inactive: all other assays above

NCCc1cc(O)c(O)cc1O
inactive: all assays above

CCN(C(C)=O)c1cccc(-c2ccnc3c(C#N)cnn23)c1
inactive: all assays above

NP(N)(=O)NC(=O)c1ccc(F)cc1
not listed: NIH3T3
inactive: all other assays above
